Assay outcomes: PubChem, National Center for Advancing Translational Sciences (NCATS)
Sampled rows, rich in hits. Any-hit rate of the full collection: about 19%.
ELG1 DNA repair = inhibitors of ELG1-dependent DNA repair in HEK293T cells; 330,000 tested, 2.3% active; Potency, µM (titrated, usually from 46.1 µM), for the others: at the top dose activity change, negative = inhibition, actives largely listed as inhibitors; HEK293T ELG1-luciferase reporter, luminescence, 16 h; DNA damage induced by 5-fluorouridine; note: potency is the fitted concentration of half-maximal effect; nearly all actives have a fitted effect of over 55% in size
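DMSO vehicle served as the neutral condition. Each well held 2,000 cells given 5-fluorouridine plus compound; after 16 hr at 37 °C/5% CO2, ONE-Glo was added and luciferase measured 30 min later.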
DT40 TDP1 CPT = DT40-hTDP1 cell growth loss with CPT. Potency, µM (top dose mostly 46.2 µM), for inactives: top-dose activity change, negative = growth inhibition, actives largely listed as inhibitors. chicken DT40 Tdp1-/-;hTDP1 cells + 20 nM CPT, ATP luminescence, 48 h. 420,000 tested, 12% active. AID 686979; note: potency is the fitted concentration of half-maximal effect; nearly all actives have a fitted effect of over 55% in size
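Chicken DT40 Tdp1-/- cells complemented with human TDP1, 400 cells/well, exposed to compounds plus 20 nM camptothecin for at least 48 h at 37 C; viability read as ATP content by CellTiter-Glo luminescence.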
IL1B secr inh = inhibitors of inflammasome signaling (IL-1 beta secretion); THP-1 LPS/ATP IL-1B secretion, AlphaLISA, 16 h; active compounds read low; activity change, % at 57.5 µM; 360,000 tested, 4.7% active; in the data active = activity change below about -50%; inconclusive = mostly about -30% to -49%
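THP-1 cells pretreated 1 hr with compounds (up to 57.5 uM final), then stimulated with LPS (250 ng/mL final) plus ATP (1.25 mM final); secreted IL-1B measured by AlphaLISA after 16 hr, decreased signal indicating inhibition.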
TDP1 cell noCPT = qHTS for Inhibitors of human tyrosyl-DNA phosphodiesterase 1 (TDP1): qHTS in cells in absence of CPT; DT40 Tdp1-/- hTDP1 cells, no CPT, ATP luminescence, 48 h; Potency, µM (top dose mostly 46.2 µM), inactives show at the highest dose activity change, negative = growth inhibition, most hits filed as inhibitors; 420,000 tested, 15% active; note: potency is the fitted concentration of half-maximal effect; nearly all actives have a fitted effect of over 55% in size
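Readout: luminescence from CellTiter-Glo after 30 min in the dark at RT. Cells: DT40 Tdp1-/- with stable hTDP1, 400/well. Exposure: compounds alone, ≥48 hr, 37 °C.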
HT1080NT lethal = kills 2HG-producing HT-1080-NT fibrosarcoma cells; HT-1080-NT fibrosarcoma viability, CellTiter-Glo ATP luminescence, 48 h; AID 686970; Potency, µM (top dose mostly 46.1 µM), without a hit: at the top dose activity, negative = less viability, actives largely listed as cytotoxic; 360,000 tested, 1.6% active;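 note: NT is the 2HG producing partner of a matched IDH1 knockdown line; potency is the fitted concentration of half-maximal effect; 0% = DMSO-treated cells and -100% = media-only wells without cells; nearly all actives have a fitted effect of over 55% in size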
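750 cells/well, RPMI + 5% FBS; 2 h settle, compound pin-transfer, 48 h at 37 degrees C. CellTiter-Glo 10 min RT, luminescence. Normalized to DMSO and media-only wells.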
HT1080 IDH1KD tx = kills HT-1080 cells with IDH1 knockdown. 360,000 tested, 2% active. AID 686971. HT-1080 IDH1 knockdown viability, ATP luminescence, 48 h. Potency, µM (titrated, usually from 46.1 µM), for the others: at the highest dose activity, negative = toxicity, usual class: cytotoxic;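 note: potency is the fitted concentration of half-maximal effect; 0% = DMSO wells and -100% = cell-free medium wells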
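Knockdown cells (IDH1KD HT-1080) received compounds 2 h after plating at 750 cells/well and were kept 48 h at 37 °C in 5% FBS RPMI. A CellTiter-Glo luminescence read gave % activity for curve fitting.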
The depositor's hits bear a star; i = inactive; ? = inconclusive; · = no result given; [ ] = remark or other dose. Unless noted, calls come from the whole dose curve; as a rule, active = well fitted curve in the direction sought with a large enough effect; inconclusive = small, poorly fitted or top-dose-only effect, or another doubt; inactive = no such curve, though single readings can be large; an effect the other way counts as inactive or inconclusive. Unless noted, % is set by controls: 0 for no effect and ±100 for the full control effect.

SMILES | ELG1 DNA repair | DT40 TDP1 CPT | IL1B secr inh | TDP1 cell noCPT | HT1080NT lethal | HT1080 IDH1KD tx
Cc1cc2ccccn2c1C(C[N+](=O)[O-])c1ccc(N(C)C)cc1 (stereo not given) | 4% | 16µM* | 7 | ? | -1% | -23%
O=C(CC1C(=O)NCCN1Cc1ccc(F)cc1)NCCOc1cccnc1 (stereo not given) | 11% | 5% | 2 | 3% | 15% | 12%
O=C(NCc1ccc(Cl)c(Cl)c1)c1cc(C2CCCCN2C(=O)CCc2ccccc2)on1 (stereo not given) | · | ? | -12 | ? | 7% | 10%
Cc1ccccc1OCC(=O)NC(=S)Nc1ccc(S(=O)(=O)NC2CCCCC2)cc1 | 4% | ? | -5 | 13µM* | ? | 1%[9.24 µM]
Cc1nc2ccc(NC(=O)c3cccnc3)cc2s1 | 12% | 0% | 26 | -8% | 18% | 18%
CCC(COC)NC(=O)c1cnn(-c2ncc3c(n2)-c2ccccc2CCC3)c1C (stereo not given) | · | -24% | · | -26% | · | ·
Clc1ccc(SCCOCCN2CCOCC2)cc1 | -4% | -28% | -2 | ? | 0% | -1%
O=C(Nc1ccc(Cc2ccncc2)cc1)c1ccc([N+](=O)[O-])o1 | -13% | ? | -96* | ? | 3.7µM* | 5.2µM*
O=S(=O)(c1ccc2c(c1)CCCC2)N1CCNCC1 | 5% | -27% | -26 | -16% | -10% | -3%
Cc1ccc2occ(CC(=O)N(Cc3ccc(Cl)cc3)Cc3ccco3)c2c1 | · | ? | · | 23µM* | · | ·
O=C1CCCC/C=C\C[C@H](CC(=O)N(CCO)Cc2ccccc2)C(=O)N2CCC[C@@H]2CO1 | 8% | 16µM* | 9 | ? | 1% | -5%
CCCc1cc(=O)oc2cc(O[C@@H]3O[C@H](CO)[C@@H](O)[C@H](O)[C@H]3O)ccc12 | -18% | -19% | -17 | -35% | 2% | -6%
Cn1c(=O)c2c(-c3ccccc3)n(N3CCOCC3)cc2n(C)c1=O | 13% | ? | -5 | ? | 3% | 12%
CC(=O)Nc1ccc(NC(=O)COC(=O)/C(=C/c2ccccc2)n2nnnc2C)cc1 | ? | 12µM* | -76* | 13µM* | ? | ?
O=C1NC[C@H](Cc2ccccc2)N(CCc2cccc(F)c2)C1=O | -3% | -14% | 5 | -4% | 2% | 9%
Cc1cccc(NC(=O)c2c([N+](=O)[O-])c(C(C)(C)C)nn2C)c1 | 5% | -1% | 19 | -26% | 11% | 1%
O=C(Nc1ccc(-c2nc3cccnc3s2)cc1)c1ccco1 | ? | ? | -23 | 13µM* | 3% | -9%
COc1ccc(F)cc1NC(=O)C1CCN(c2nc(-c3ccc(OC)c(OC)c3)no2)CC1 | · | 4.6µM* | · | 16µM* | · | ·
Cc1ccc(Oc2nc(CN3CCOCC3)nc3sc4c(c23)CCC(C)C4)cc1C (stereo not given) | 13µM* | -25% | 0 | ? | 3% | 8%
Cc1oc(-c2ccccc2Cl)nc1CS(=O)(=O)CC(=O)NCc1ccc(F)cc1 | · | ? | · | 18µM* | · | ·
CC1=C(C(=O)N2CCOCC2)CC(CC(=O)NCc2ccco2)C(=O)N1Cc1ccc(C(C)(C)C)cc1 (stereo not given) | · | 29µM* | -16 | 21µM* | -7% | -5%
CCC(Cc1ccccc1)NC(=O)c1ccc2nc(N3CCOCC3)sc2c1 (stereo not given) | ? | 15µM* | -11 | 13µM* | -1% | -3%
Cc1ccc(NS(=O)(=O)c2cc([N+](=O)[O-])ccc2NNC(=S)Nc2cc(C)ccc2C)c(C)c1 | ? | ? | -67* | 21µM* | ? | ?
COc1cc([C@@H]2c3cc4c(cc3[C@@H](O)[C@H]3COC(=O)[C@H]23)OCO4)cc(OC)c1O[Si](C)(C)C(C)(C)C | ? | 13µM* | -88* | 15µM* | ? | ?
Cc1ccc(NC(=O)CN2C(=O)COc3ccc(S(=O)(=O)N4CCCCC4)cc32)cc1N(C)C | · | 23µM* | · | 21µM* | · | ·
SMILES | ELG1 DNA repair | DT40 TDP1 CPT | IL1B secr inh | TDP1 cell noCPT | HT1080NT lethal | HT1080 IDH1KD tx
CCOC(=O)/C=C/C(=O)OCC(=O)N1CCN(C(=O)c2ccco2)CC1 | -6% | 7.3µM* | 0 | 15µM* | -11% | -7%
CC1CCN(CCOCCSc2ccc(Cl)cc2)CC1 | -4% | ? | -12 | 18µM* | ? | -29%
Cc1ccc(NC(=O)CSc2nnc(COc3ccc(C#N)cc3)n2-c2ccccc2)cc1C | 23µM* | ? | -3 | ? | -10% | -10%
COC(=O)c1sc2cccc(F)c2c1S(=O)(=O)NCc1ccccc1Cl | · | 20% | · | -12% | · | ·
COc1ccccc1C(CNC(=O)CNC(=O)c1cccc(Cl)c1)N1CCCC1 (stereo not given) | · | -1% | -20 | -20% | 9% | 12%
O=C(Nc1ccc(Nc2ccccc2)cc1)c1ccccc1 | · | ? | -27 | 21µM* | -4% | -3%
O=C(Nc1cccc(C(F)(F)F)c1)c1cc2nc(-c3ccc4c(c3)OCO4)cc(C(F)(F)F)n2n1 | · | -4% | · | -4% | · | ·
Cc1cccc(NC(=O)NC(C)CCc2ccccc2)c1 (stereo not given) | ? | -18% | -57* | -17% | 1% | -7%
Cc1ccc(/C=C/C(=O)OC(C)C(=O)Nc2ccc(Cl)cn2)o1 (stereo not given) | -1% | 13µM* | i | 16µM* | 17% | 2%
Cc1ccc(C)c(N2CCN(C(=O)CCCN3C(=S)NC(C)(C)CC3C)CC2)c1 (stereo not given) | ? | 18µM* | -29 | 10µM* | ? | ?
Cc1nc2c(-c3ccccc3)c(C)nn2c(C)c1CCC(=O)N1CCOCC1 | -5% | -6% | -9 | -19% | 2% | ?
CCC(=O)N1CCC1(C)C(=O)Nc1cccc(OC)c1OC (stereo not given) | · | -1% | -4 | -9% | 24% | 13%
COc1cc(-c2nc3n(n2)C(c2ccc(F)cc2)C(C(N)=O)=C(C)N3)cc(OC)c1OC (stereo not given) | · | -15% | · | ? | · | ·
CCCC(=O)N1CCC1(C)C(=O)Nc1ccc(-n2cccc2)cc1 (stereo not given) | · | -29% | -18 | ? | ? | 3%
O/N=C/c1ccc2ccccc2n1 | ? | -2% | 6 | -21% | 0% | 8%
COc1cccc(CNc2nc3cc(-c4cccc(Cl)c4)sc3c(=O)n2C)c1 | · | -29% | 30 | -12% | -3% | 5%
COc1ccccc1NC(=O)C1CC(C(C)C)OC1=O (stereo not given) | · | 11% | 18 | 2% | ? | 23%
